Test [1] can be described thus: NCI Yeast Anticancer Drug Screen. Data for the rad50 strain (AID 155).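 Also: 0% = growth of vehicle-only cultures of the same strain.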 As to conditions: S. cerevisiae rad50 strain growth inhibition, stronger effect = higher value; at 50.0 µM unless noted. In short, it runs like this:
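Relative growth inhibition (compound vs vehicle) was measured in yeast with a defined repair-gene alteration.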

The nature of test [2]: NCI Yeast Anticancer Drug Screen. Data for the mec2-1 strain (AID 157). As to conditions: S. cerevisiae mec2-1 strain, stronger effect = higher value; at 50.0 µM unless noted. The method, boiled down: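 Using mec2-1 yeast: add compound, measure growth, express inhibition versus vehicle-treated cultures.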
Test [3] is described as follows: NCI Yeast Anticancer Drug Screen. Data for the sgs1 mgt1 strain (AID 161).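 Also: 0% = growth of cultures given vehicle only.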 As to conditions: S. cerevisiae sgs1 mgt1 strain, stronger effect = higher value; at 50.0 µM unless noted. In short, it runs like this:
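Compounds are added to genetically altered yeast, and growth is compared with cultures given vehicle alone to give percent inhibition.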

A short description of test [4]: NCI Yeast Anticancer Drug Screen. Data for the cln2 rad14 strain (AID 165).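 Also: 0% = growth equal to vehicle treated cultures.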 As to conditions: S. cerevisiae cln2 rad14 strain, stronger effect = higher value; at 50.0 µM unless noted. The method, boiled down:
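Yeast strain cln2 rad14, bearing defects in cell cycle control and DNA repair, serves as the test system; values reflect growth inhibition compared with vehicle.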

Test [5] is described as follows: NCI Yeast Anticancer Drug Screen. Data for the bub3 strain (AID 167). As to conditions: S. cerevisiae bub3 mutant strain, stronger effect = higher value; at 50.0 µM unless noted. The method, boiled down:
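Screening used yeast with an engineered genetic alteration affecting cell cycle control. Compound-exposed cultures were compared with vehicle cultures, and reduced growth was taken as inhibition.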

Test [6] can be described thus: NCI Yeast Anticancer Drug Screen. Data for the mlh1 rad18 strain (AID 175). As to conditions: S. cerevisiae mlh1 rad18 strain growth inhibition, stronger effect = higher value; at 50.0 µM unless noted. In short, it runs like this:
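Steps: expose repair-defective yeast to compound; measure growth; express inhibition against vehicle-treated controls.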

These results are taken from PubChem BioAssay (NCI).

Molecules are shown by their SMILES. About 79,000 compounds went through this panel and 15% of them were active in at least one assay; those are over-represented in the sample as a whole. Values without a mark were called inactive. The source made the active and inactive calls. Rule as the data show it: active = growth inhibition above about 70%; inactive = the rest.

Take `S=c1nc[nH]c2[nH]cc(Br)c12`: the growth inhibition in test [1] is 11.6%; in test [2], -6.55%; in test [3], 2.5%; in test [4], -4.7%; in test [5], 3.75%; in test [6] it was 11.8%.

Consider `O=c1nc2c(c(-c3ccc(F)cc3)[nH]1)COC/C2=C\c1ccc(F)cc1`, for which the growth inhibition in test [1] was 18.2%; in test [2], 11.3%; in test [3], 34.5%; in test [4], 21.1%; in test [5], 28.6%; in test [6] it was 33.2%.

As for `CCCCCCN1COCC(COc2ccc(Cl)cc2)OC1` (stereo unspecified), the growth inhibition is 23.8% in test [1]; 18.8% in test [2]; 36.9% in test [3]; 22.1% in test [4]; 10.7% in test [5]; 50.1% in test [6].

With `COc1cc(N=Nc2c(N)nc(N)[nH]c2=O)c(OC)cc1Cl`, the growth inhibition is -8.45% in test [1]; 3.65% in test [2]; -8% in test [3]; 5.05% in test [4]; 1.35% in test [5]; 3% in test [6].

For the compound `NC(=S)N/N=C\c1cccc(O)c1O`, the growth inhibition in test [1] is 2.9%; in test [2], 25.1%; in test [3], 21%; in test [4] it was 7%; in test [5] it was 13.4%; in test [6], 12.7%.

Consider `O=C1c2sc(-c3ccc(Cl)cc3)cc2-n2cccc21`, for which the growth inhibition is 9.3% in test [1]; 15.4% in test [2]; 2.15% in test [3]; 2.5% in test [4]; -9.2% in test [5]; 26.2% in test [6].

As to `CCOC(=O)CN(c1c(C)cc([N+](=O)[O-])c2ccccc12)S(=O)(=O)c1ccccc1`, the growth inhibition in test [1] is 50.1%; in test [2], 13.8%; in test [3], 33.8%; in test [4] it was 6.65%; in test [5], 16.9%; in test [6], 12.2%.

With `CCOCNC(=O)NCC(F)(F)C(F)(F)C(F)(F)C(F)(F)C(F)(F)C(F)(F)C(F)(F)F`, the growth inhibition in test [1] was -1.55%; in test [2], -21.5%; in test [3], -4.6%; in test [4] it was -5.5%; in test [5], -1.65%; in test [6], 12.9%.

For `O=CC(=O)O`, the growth inhibition was 28.1% in test [1]; -19.6% in test [2]; 15.7% in test [3]; 13.7% in test [4]; 26.6% in test [5]; 25.7% in test [6].

Consider `Cc1ccc(OCCC(=O)N(C)C)cc1`, for which the growth inhibition in test [1] was 5.05%; in test [2] it was 2.9%; in test [3], -8.25%; in test [4], -10%; in test [5] it was 4.2%; in test [6], 10.9%.

With `O=C1NC(=O)C(Cc2ccccc2)(c2cccnc2)N1` (stereo unspecified), the growth inhibition in test [1] is -28.6%; in test [2], -17.7%; in test [3], -5.65%; in test [4], -36.1%; in test [5], -0.65%; in test [6] it was -22.2%.

On to `Cc1ccc(C)n1CCCCCCCn1c(C)ccc1C`, for which the growth inhibition is -24.7% in test [1]; -3.5% in test [2]; 5.15% in test [3]; -22.8% in test [4]; 25.1% in test [5]; -9.8% in test [6].

For `N/N=C1\C(=O)N(c2ccc(Cl)c(Cl)c2)C(=O)C1C(=O)Nc1ccc(Cl)c(Cl)c1` (stereo unspecified), the growth inhibition was -7.35% in test [1]; -19.4% in test [2]; -20.6% in test [3]; -16.4% in test [4]; -29.6% in test [5]; -31.1% in test [6].

On to `Cc1ccc2cc(-c3ccccc3)[nH]c2c1`, for which the growth inhibition in test [1] is -15.3%; in test [2], -11.2%; in test [3] it was -13.6%; in test [4], -13.4%; in test [5], -33.6%; in test [6], -55%.

Consider `O=C(CCCC1CCCCC1)OC1CCCCC1`, for which the growth inhibition is 5.3% in test [1]; 8.4% in test [2]; 8.7% in test [3]; -8.05% in test [4]; -3.9% in test [5]; -1.3% in test [6].

`O=C1c2ccccc2S(=O)(=O)c2c1cccc2[N+](=O)[O-]`: the growth inhibition in test [1] was 14.1%; in test [2], -15.4%; in test [3], 3.6%; in test [4] it was 5.3%; in test [5], -4.7%; in test [6], 15.7%.

For the compound `Cc1cc(S(=O)(=O)Nc2n[nH]c(N)n2)c(S)cc1Cl`, the growth inhibition is 11.4% in test [1]; 7.45% in test [2]; -6.65% in test [3]; -4.6% in test [4]; 1.1% in test [5]; 12.8% in test [6].

Regarding `CC1=C2CC(C)(C)/C=C\C(=O)/C(C)=C\C3=C[C@H](C)C[C@]3(O2)C1=O`, the growth inhibition was 60.8% in test [1]; 71.2% (active) in test [2]; 72.8% (active) in test [3]; 40.4% in test [4]; 64.4% in test [5]; 79.8% (active) in test [6].

For `O=C1c2cc(Cc3ccccc3)c(=O)c(Cc3ccccc3)cc2C(=O)c2cc(Cc3ccccc3)c(=O)c(Cc3ccccc3)cc21`, the growth inhibition is 23% in test [1]; -11.3% in test [2]; -11.3% in test [3]; -26% in test [4]; -6.35% in test [5]; 20.3% in test [6].

Consider `COc1ccc(N(C(=O)NCCO)c2ccccc2)cc1`, for which the growth inhibition is -3.75% in test [1]; -15.8% in test [2]; 14.9% in test [3]; 14.6% in test [4]; -2.3% in test [5]; 26.7% in test [6].

`O=C(O)C1C2CC=CCC21` (stereo unspecified): the growth inhibition is 13.4% in test [1]; 4.5% in test [2]; 11.8% in test [3]; 8.85% in test [4]; 12.2% in test [5]; 16.6% in test [6].
